# From paper PMC7862700, “An all-to-all approach to the identification of sequence-specific readers for epigenetic DNA modifications on cytosine”
# Columns and labels:
# Assay in all cases: DAPPL (digital affinity profiling via proximity ligation, sequencing); 10 mM Tris-HCl pH 7.5, 50 mM NaCl, 1 mM DTT, 4% glycerol, room temperature, 30 min; GST-TFs on glutathione beads, 16-mer random dsDNA library, 0.1% formaldehyde crosslink after washing; high values mean tight binding
# FEV = molecular target: T1, FEV (Homo sapiens, UniProt Q99581 1-238); details: protein: recombinant; tags: N-terminal GST; dsDNA, one strand shown
# T1 sequence: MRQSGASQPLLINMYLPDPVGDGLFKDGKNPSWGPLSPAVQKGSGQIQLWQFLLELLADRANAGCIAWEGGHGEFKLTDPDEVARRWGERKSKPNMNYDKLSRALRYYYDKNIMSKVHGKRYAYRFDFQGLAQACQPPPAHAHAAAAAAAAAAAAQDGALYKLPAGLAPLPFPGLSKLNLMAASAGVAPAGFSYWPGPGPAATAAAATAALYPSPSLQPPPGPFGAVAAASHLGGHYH
# Outline: (§1)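 Pools of DNA-barcoded human transcription factors, expressed in yeast as GST fusions on glutathione beads and combined with a tag-only sample, were incubated with 200 nmole of a 16-mer random double-stranded DNA library. Incubation took 30 min at room temperature in Tris/NaCl/DTT/glycerol buffer and was followed by washing, 0.1% formaldehyde crosslinking, proximity ligation (BsaI/T4 ligase, 1 h, 37 °C), PCR amplification and sequencing on an Illumina NextSeq500. Binding signal is the ratio of a hexamer's read frequency for a factor to its frequency for the tag-only sample.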
# ETV5 = ETV5 (Homo sapiens, UniProt P41161 1-510); details: protein: recombinant; tags: N-terminal GST; dsDNA, one strand shown
# Outline: as §1
# HSF1 = HSF1 (Homo sapiens, UniProt Q00613 1-529); details: protein: recombinant; tags: N-terminal GST; chain copies: 3; dsDNA, one strand shown
# Outline: as §1
# SPIC = molecular target: T2, SPIC (Homo sapiens, UniProt Q8N5J4 1-248); details: protein: recombinant; tags: N-terminal GST; dsDNA, one strand shown
# T2 sequence: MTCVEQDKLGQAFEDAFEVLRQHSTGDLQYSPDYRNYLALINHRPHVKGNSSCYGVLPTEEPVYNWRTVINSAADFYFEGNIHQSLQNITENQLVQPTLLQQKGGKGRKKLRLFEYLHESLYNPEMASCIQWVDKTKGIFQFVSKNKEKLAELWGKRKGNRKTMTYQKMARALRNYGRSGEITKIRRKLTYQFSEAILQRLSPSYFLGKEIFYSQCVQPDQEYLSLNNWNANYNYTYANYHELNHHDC
# Outline: as §1
# ELF4 = ELF4 (Homo sapiens, UniProt Q99607 1-663); details: protein: recombinant; tags: N-terminal GST; dsDNA, one strand shown
# Outline: as §1
# ELK4 = molecular target: T3, ELK4 (Homo sapiens, UniProt P28324-2 1-405); details: protein: recombinant; tags: N-terminal GST; dsDNA, one strand shown
# T3 sequence: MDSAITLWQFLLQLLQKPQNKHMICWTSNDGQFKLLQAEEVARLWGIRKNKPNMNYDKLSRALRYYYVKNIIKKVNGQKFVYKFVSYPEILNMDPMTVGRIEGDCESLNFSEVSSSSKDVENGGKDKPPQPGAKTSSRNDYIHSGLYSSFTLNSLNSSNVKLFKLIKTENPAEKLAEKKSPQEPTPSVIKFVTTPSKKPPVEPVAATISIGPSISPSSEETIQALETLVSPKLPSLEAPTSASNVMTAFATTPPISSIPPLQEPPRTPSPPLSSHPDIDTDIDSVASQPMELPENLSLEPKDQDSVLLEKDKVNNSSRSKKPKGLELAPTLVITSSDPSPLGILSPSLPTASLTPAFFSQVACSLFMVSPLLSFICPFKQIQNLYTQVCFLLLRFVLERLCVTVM
# Outline: as §1
# ETV2 = molecular target: T4, ETV2 (Homo sapiens, UniProt O00321 1-342); details: protein: recombinant; tags: N-terminal GST; dsDNA, one strand shown
# T4 sequence: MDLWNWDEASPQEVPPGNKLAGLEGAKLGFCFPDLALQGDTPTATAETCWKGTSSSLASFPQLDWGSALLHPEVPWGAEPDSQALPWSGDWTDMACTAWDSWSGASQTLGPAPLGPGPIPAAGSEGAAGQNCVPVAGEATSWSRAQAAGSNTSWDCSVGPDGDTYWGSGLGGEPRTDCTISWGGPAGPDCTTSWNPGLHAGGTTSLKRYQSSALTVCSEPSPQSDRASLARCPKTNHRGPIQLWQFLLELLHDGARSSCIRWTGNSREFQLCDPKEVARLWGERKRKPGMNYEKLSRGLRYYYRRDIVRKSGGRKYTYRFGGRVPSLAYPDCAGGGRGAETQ
# Outline: as §1
# ELF3 = molecular target: T5, ELF3 (Homo sapiens, UniProt P78545 1-371); details: protein: recombinant; tags: N-terminal GST; dsDNA, one strand shown
# T5 sequence: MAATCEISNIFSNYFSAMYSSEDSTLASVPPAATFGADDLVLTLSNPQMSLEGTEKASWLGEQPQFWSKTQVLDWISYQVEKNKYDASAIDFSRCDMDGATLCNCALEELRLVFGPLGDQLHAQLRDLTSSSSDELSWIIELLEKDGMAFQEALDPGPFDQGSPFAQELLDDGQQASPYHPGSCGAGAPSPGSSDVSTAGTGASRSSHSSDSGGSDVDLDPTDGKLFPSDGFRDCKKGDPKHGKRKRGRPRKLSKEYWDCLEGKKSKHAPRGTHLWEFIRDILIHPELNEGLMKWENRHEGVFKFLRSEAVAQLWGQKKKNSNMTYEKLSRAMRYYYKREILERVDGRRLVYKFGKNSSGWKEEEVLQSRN
# Outline: as §1
# CRX = CRX (Homo sapiens, UniProt O43186 1-299); details: protein: recombinant; tags: N-terminal GST; dsDNA, one strand shown
# Outline: as §1
# ETV1 = ETV1 (Homo sapiens, UniProt P50549 1-477); details: protein: recombinant; tags: N-terminal GST; dsDNA, one strand shown
# Outline: as §1
# ETV1, sequence (P50549 whole entry): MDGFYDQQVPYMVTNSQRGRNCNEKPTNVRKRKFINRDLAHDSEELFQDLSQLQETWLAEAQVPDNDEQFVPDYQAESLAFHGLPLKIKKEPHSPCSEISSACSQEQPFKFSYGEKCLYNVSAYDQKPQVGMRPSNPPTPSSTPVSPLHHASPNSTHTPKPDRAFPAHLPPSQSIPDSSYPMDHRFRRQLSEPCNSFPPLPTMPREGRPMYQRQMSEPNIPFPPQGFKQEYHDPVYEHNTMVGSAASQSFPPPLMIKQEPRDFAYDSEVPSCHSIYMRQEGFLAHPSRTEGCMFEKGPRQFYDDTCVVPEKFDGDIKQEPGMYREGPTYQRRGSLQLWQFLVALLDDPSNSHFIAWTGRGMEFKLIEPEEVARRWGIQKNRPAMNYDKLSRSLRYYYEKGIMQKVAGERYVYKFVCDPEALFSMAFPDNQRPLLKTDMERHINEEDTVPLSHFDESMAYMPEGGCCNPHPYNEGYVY
# ETV5, sequence (P41161 whole entry): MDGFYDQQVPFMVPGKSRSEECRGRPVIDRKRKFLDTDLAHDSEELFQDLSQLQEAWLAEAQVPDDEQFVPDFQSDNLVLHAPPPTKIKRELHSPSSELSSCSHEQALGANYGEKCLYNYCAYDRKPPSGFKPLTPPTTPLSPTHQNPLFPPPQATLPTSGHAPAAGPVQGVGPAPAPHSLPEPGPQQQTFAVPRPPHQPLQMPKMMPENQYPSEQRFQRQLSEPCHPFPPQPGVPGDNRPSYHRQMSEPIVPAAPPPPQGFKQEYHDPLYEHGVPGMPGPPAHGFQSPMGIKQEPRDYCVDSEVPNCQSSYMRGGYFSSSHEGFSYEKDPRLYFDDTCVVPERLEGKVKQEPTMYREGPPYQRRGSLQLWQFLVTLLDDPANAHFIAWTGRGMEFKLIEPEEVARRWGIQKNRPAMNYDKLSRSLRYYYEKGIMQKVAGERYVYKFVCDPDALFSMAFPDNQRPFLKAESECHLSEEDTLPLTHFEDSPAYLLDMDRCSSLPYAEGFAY
# CRX, sequence (O43186 whole entry): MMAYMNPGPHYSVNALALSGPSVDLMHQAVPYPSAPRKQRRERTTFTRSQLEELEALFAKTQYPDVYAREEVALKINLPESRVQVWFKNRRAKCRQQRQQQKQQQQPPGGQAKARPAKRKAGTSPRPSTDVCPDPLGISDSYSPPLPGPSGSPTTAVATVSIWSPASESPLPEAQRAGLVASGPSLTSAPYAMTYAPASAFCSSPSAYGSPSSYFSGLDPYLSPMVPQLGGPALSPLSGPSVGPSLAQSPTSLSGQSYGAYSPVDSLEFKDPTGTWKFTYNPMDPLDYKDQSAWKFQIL
# HSF1, sequence (Q00613 whole entry): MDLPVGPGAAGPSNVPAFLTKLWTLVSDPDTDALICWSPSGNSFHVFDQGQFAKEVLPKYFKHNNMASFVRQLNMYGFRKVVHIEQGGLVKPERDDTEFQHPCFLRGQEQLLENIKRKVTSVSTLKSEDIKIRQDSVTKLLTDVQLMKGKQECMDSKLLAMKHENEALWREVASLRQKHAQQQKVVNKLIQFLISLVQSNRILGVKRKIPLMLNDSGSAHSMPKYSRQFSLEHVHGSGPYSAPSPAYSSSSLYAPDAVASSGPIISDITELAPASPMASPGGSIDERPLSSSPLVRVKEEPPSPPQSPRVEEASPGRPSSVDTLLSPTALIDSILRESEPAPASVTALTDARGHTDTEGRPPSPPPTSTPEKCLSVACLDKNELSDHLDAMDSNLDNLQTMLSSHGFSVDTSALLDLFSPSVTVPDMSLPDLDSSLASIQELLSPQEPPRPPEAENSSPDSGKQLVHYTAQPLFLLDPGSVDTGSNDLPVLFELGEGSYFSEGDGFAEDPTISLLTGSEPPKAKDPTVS
# ELF4, sequence (Q99607 whole entry): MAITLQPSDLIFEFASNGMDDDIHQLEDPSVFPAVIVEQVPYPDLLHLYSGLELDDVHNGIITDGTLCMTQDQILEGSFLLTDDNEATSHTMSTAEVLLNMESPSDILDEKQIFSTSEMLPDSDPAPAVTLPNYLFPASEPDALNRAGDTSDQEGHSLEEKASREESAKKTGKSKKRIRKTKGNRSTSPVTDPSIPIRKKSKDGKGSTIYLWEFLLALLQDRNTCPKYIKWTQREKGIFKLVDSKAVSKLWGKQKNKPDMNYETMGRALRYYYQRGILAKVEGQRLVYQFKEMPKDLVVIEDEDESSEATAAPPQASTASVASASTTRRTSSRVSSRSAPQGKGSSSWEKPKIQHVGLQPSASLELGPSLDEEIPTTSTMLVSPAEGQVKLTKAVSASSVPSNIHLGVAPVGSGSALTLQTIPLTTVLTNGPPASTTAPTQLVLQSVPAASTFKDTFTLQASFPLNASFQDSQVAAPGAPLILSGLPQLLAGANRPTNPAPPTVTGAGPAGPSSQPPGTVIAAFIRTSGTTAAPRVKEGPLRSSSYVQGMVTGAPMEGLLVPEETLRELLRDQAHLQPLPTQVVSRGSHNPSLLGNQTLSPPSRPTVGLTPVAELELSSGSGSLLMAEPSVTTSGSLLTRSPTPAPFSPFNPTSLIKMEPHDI
sequence,measurement,setting,value
TACCAC,binding signal,FEV,"1.3 fold enrichment (6-mer frequency, TF over GST control)"
same,binding signal,ETV5,"1.19 fold enrichment (6-mer frequency, TF over GST control)"
same,binding signal,HSF1,"1.12 fold enrichment (6-mer frequency, TF over GST control)"
same,binding signal,SPIC,"1.25 fold enrichment (6-mer frequency, TF over GST control)"
same,binding signal,ELF4,"1.23 fold enrichment (6-mer frequency, TF over GST control)"
same,binding signal,ELK4,"1.18 fold enrichment (6-mer frequency, TF over GST control)"
same,binding signal,ETV2,"1.2 fold enrichment (6-mer frequency, TF over GST control)"
same,binding signal,ELF3,"1.25 fold enrichment (6-mer frequency, TF over GST control)"
same,binding signal,CRX,"1.17 fold enrichment (6-mer frequency, TF over GST control)"
same,binding signal,ETV1,"1.24 fold enrichment (6-mer frequency, TF over GST control)"
